GPR151 ag – activates the human receptor GPR151; activation, % at 11.2 µM; PathHunter beta-arrestin GPR151 cells, luminescence; 650,000 compounds, 1% hits; Q8TDV0; in the data active = activation above about 4.9%
TEAD-YAP block – TEAD-YAP interaction inhibition. HEK-TIYL cells, TEAD-Gal4/YAP UAS-luciferase luminescence. inhibition, % at 9.12 µM. 640,000 compounds, 1.4% hits. AID 1259422; in the data active = inhibition above about 32%
MITF inh – human MITF inhibition, primary screen | O75030 | AlphaScreen MITF homodimerization, bead proximity signal | inhibition, % at 2.6 µM | 650,000 compounds, 0.91% hits; in the data active = inhibition above about 50%
Target sequence (O75030 whole entry, looked up): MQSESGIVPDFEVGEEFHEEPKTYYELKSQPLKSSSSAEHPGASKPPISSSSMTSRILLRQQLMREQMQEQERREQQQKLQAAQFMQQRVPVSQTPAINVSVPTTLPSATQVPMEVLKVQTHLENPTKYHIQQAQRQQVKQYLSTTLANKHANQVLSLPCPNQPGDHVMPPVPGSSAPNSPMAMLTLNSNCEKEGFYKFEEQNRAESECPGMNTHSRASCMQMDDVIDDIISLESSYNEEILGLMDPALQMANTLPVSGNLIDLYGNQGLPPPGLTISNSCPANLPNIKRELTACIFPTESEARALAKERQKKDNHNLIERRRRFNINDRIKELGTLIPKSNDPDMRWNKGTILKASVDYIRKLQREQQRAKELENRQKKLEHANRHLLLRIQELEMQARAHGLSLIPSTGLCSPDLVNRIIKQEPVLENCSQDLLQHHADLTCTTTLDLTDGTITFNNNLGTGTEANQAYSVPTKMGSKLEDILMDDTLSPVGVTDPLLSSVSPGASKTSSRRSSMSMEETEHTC
FBW7 activator – activators of human E3 ligase FBW7 | AlphaScreen FBW7–phospho-cyclin E peptide binding, activator screen | AID 1259310 | 650,000 compounds, 0.13% hits | normalized activity (activation), % at 26.1 µM; in the data active = normalized activity above about 1.9%;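 note: purified mutant Fbw7 with reduced substrate affinity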
Numbers stand for hits; – = inactive. Sampled rows, rich in hits. Any-hit rate of the full collection: about 3.4%.

SMILES	GPR151 ag	TEAD-YAP block	MITF inh	FBW7 activator
CCCCC(=O)N/N=C(\C)CC(=O)Nc1cccc(OC)c1	–	44	–	–
O=C1CC(c2ccc3c(c2)OCCO3)Oc2ccccc21 (configuration not stated)	–	–	–	–
O=C1CC(C23CC4CC(CC(C4)C2)C3)=NN1c1ccccc1	–	33	–	–
COc1cc(OC)cc(C(=O)N2CCN(Cc3ccc(F)cc3)CC2)c1	–	–	–	–
COc1ccccc1-c1nnc(SCc2nc3ccccc3[nH]2)n1C	–	–	–	–
OCCCNc1ccc2ncc(-c3cccc(O)c3)n2n1	–	72	–	–
COc1cc(/C=C2\SC(N3CCCC3)=NC2=O)ccc1O	–	–	–	–
O=C(NCCS(=O)Cc1ccccc1)c1ccc(N2CC3CC(C2)c2cccc(=O)n2C3)c(NC(=O)c2ccc(F)cc2)c1 (configuration not stated)	–	–	–	–
COc1cc(C2CC(=O)c3c([nH]c(C(=O)OCCSC)c3C)C2)cc(OC)c1OC (configuration not stated)	–	56	–	–
Cc1ccc(Nc2c([N+](=O)[O-])sc3ccccc23)cc1	–	48.4	–	–
OC1(c2cccnc2)CCN(Cc2ccc3c(c2)CN(C/C=C/c2ccco2)CCO3)CC1	–	–	–	–
Cn1c(C(=O)NCCc2ccccc2)cc2sccc21	–	41	–	–
Cc1ccccc1NS(=O)(=O)c1ccc(N2CCCC2=O)cc1	–	47.5	–	–
COC(=O)C1CCCCN1C(=O)CC1(c2ccc(OC)cc2)CC(=O)N(C2CC2)C1=O (configuration not stated)	–	–	–	–
Cc1cccc(C(=O)Nc2cccc(C(N)=O)c2)c1	–	–	–	–
COc1cc(Nc2nc(Nc3ncccn3)nc3c2ncn3-c2ccsc2)cc(OC)c1OC	–	–	–	–
CCn1c(C)cc2c(c1=O)C(c1ccc(Cl)cc1)C(C(=O)OC)=C(N)O2 (configuration not stated)	–	–	–	–
CCOc1cc(NC(=O)c2ccccn2)c(OCC)cc1NC(=O)CC	–	–	–	–
COc1cc2nc(Nc3ccnn3C)nc(Nc3cc(OC)c(OC)c(OC)c3)c2cc1OC	–	63.5	–	–
Fc1ccccc1C1CCN(Cc2nnnn2C2CCCC2)CC1	–	–	–	–
COc1cc(Br)cc(/C=N/NC(=O)c2ccncc2)c1O	–	87	91	–
CCOC(=O)c1c(NC(=O)/C=C/C(=O)O)sc2c1CCCCC2	–	–	–	–
O=C(O)c1c(CNCc2ccc3c(c2)OCO3)c2ccccc2n1Cc1cccc(Cl)c1	–	–	–	–
CCCCC(=O)Nc1sc2c(c1C#N)CCN(C(C)=O)C2	–	42.6	–	–
CN1CCN(c2nc3ccc(NC(=O)/C=C/c4cccs4)cc3s2)CC1	–	–	–	–
SMILES	GPR151 ag	TEAD-YAP block	MITF inh	FBW7 activator
O=C(N/N=C/c1cccc(O)c1O)c1cc(O)cc(O)c1	–	–	61	–
O=C1C(Nc2ccc(O)cc2)=C/C(=N/S(=O)(=O)c2cccc([N+](=O)[O-])c2)c2ccccc21	–	92.2	–	–
Cc1c(S(=O)(=O)Nc2cccc(Cl)c2)c(=O)n(C)c(=O)n1C	–	–	–	–
O=C(N/N=C/c1cccc2cccnc12)c1ccc(Cl)cc1	–	–	–	–
N/C(=N\OC(=O)c1ccc(I)cc1)c1cccnc1	–	–	–	–
S=c1nc(Nc2cc(Cl)cc(Cl)c2)c2ccccc2[nH]1	–	–	–	–
CCCNc1ncnc2c1nc(NCCCN1CCCC1=O)n2C(C)C	–	–	–	–
CC(C)(C)c1ccc(C(=O)Nc2nnc(SCC(=O)O)s2)cc1	–	71	–	–
CCCNC(=O)c1cc(-c2ccccn2)nc2ccccc12	–	–	–	–
CCOC(=O)c1c(NC(=O)CN2CCCCCC2)sc2c1CCCCC2	–	–	–	–
O=S(=O)(c1ccccc1)N1CCC(O)(CSc2ccc(Cl)cc2)CC1	–	39.2	–	–
Cc1ccccc1CN(C)CCc1ccccn1	–	–	–	–
c1ccc2c(NC3CCCC3)nc(N3CCNCC3)nc2c1	–	–	–	–
CCCCNC(=O)CSc1nc2ccccc2n1S(=O)(=O)c1ccccc1	–	–	–	–

Screening results: PubChem, The Scripps Research Institute Molecular Screening Center
